Screening results deposited in PubChem BioAssay by The Scripps Research Institute Molecular Screening Center.
MITF primary: human MITF inhibition, primary screen; O75030; AlphaScreen MITF homodimerization, bead proximity signal; AID 1259374; inhibition, % at 2.6 µM; hit rate 0.91% among 650,000; in the data active means inhibition above about 50%;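 further: 0% = vehicle wells with protein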
FBW7 activator: activators of human E3 ligase FBW7; Q969H0; AlphaScreen FBW7–phospho-cyclin E peptide binding, activator screen; normalized activity (activation), % at 26.1 µM; hit rate 0.13% among 650,000; AID 1259310; in the data active means normalized activity above about 1.9%;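 further: purified mutant Fbw7 with reduced substrate affinity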
Target sequence (Q969H0 whole entry, looked up): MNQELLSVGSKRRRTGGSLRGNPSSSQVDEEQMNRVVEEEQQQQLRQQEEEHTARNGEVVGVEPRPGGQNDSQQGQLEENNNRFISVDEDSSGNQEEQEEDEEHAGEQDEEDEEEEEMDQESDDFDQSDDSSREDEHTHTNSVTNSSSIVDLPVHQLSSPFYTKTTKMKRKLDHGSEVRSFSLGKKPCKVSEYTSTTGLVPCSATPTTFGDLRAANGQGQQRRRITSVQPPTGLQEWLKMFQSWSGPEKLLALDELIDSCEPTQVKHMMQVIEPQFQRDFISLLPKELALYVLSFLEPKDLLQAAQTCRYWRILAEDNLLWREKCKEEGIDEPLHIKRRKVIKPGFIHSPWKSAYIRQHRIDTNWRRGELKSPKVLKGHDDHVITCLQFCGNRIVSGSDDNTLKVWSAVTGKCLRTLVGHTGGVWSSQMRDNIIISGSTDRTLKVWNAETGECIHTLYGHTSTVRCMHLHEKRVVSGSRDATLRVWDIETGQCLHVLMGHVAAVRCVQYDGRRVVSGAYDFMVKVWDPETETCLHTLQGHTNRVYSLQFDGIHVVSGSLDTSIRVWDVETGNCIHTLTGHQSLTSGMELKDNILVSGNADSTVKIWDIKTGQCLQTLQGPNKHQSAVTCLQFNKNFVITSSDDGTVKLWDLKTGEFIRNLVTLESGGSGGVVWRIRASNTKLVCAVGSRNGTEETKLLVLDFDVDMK
GPR151 ag: human GPR151 activation; Q8TDV0; AID 1508602; hit rate 1% among 650,000; activation, % at 11.2 µM; PathHunter beta-arrestin GPR151 cells, luminescence; in the data active means activation above about 4.9%;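 further: 0% = median of compound wells and 100% = cells with positive control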
TEAD-YAP inh: TEAD-YAP interaction inhibition; HEK-TIYL cells, TEAD-Gal4/YAP UAS-luciferase luminescence; AID 1259422; inhibition, % at 9.12 µM; hit rate 1.4% among 640,000; in the data active means inhibition above about 32%;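 further: 0% = median of test compound wells and 100% = reference inhibitor wells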
MITF confirm: human MITF inhibition, confirmation. AID 1259372. hit rate 16% among 4,700. AlphaScreen MITF homodimerization, biotin/His-MITF beads. inhibition, % at 2.6 µM. shares compounds with MITF primary;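 active means inhibition above a cutoff derived from the DMSO control wells, cut at about 28% in these data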;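 further: 0% = MITF dimer wells with DMSO only; inhibitors lower the bead chemiluminescence by keeping MITF from dimerizing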
AlphaScreen DR: AlphaScreen optical interference, dose response counter-screen | shares compounds with MITF primary | AlphaScreen optical interference counterscreen, cell-free | IC50, µM | hit rate 6% among 480 | AID 1259373; call rule not given here
AlphaScreen intf2: counter-screen: compounds optically interfering with AlphaScreen; hit rate 7.6% among 4,700; LysRS AlphaScreen counterscreen, signal interference, triplicate; inhibition, % at 2.6 µM; shares compounds with MITF primary;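 active means inhibition above a cutoff derived from the DMSO control wells, cut at about 30% in these data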
* = called active by the depositor. Only some compounds are listed: those with a hit (about 3.5% of all), similar ones and a draw of the others.

CCCCCC(O)CC(CC(=O)NN)C(=O)NN (stereo not given) was read as MITF primary 15, FBW7 activator 0, GPR151 ag 0 and TEAD-YAP inh -1.
`CCC(c1nnnn1CS(=O)(=O)c1ccc(C)cc1)N1CCN(C)CC1` (stereo not given) gave MITF primary 2, FBW7 activator 0, GPR151 ag 0 and TEAD-YAP inh 0.
For COc1ccc(CCN=C(C)C2=C(O)C(c3ccccc3)OC2=O)cc1OC (stereo not given) the results were MITF primary 74*, FBW7 activator 0, GPR151 ag -1, TEAD-YAP inh 12, MITF confirm 4 and AlphaScreen intf2 7.
`Cc1ccc(S(=O)(=O)Nc2ccccc2OC(F)F)cc1` gave MITF primary 22, FBW7 activator 1, GPR151 ag -1 and TEAD-YAP inh 2.
Screening CCOc1ccc(Br)cc1C1Oc2nc(SC)nnc2-c2ccccc2N1C(=O)CC (stereo not given) returned MITF primary 17, FBW7 activator 0, GPR151 ag 1 and TEAD-YAP inh 8.
For COc1cc(CN2CCN(S(=O)(=O)c3ccccc3)CC2)ccc1OCc1ccccc1 the results were MITF primary 36, FBW7 activator 0, GPR151 ag 1 and TEAD-YAP inh 6.
Clc1cccc(Cl)c1OCCCCn1ccnc1 was read as MITF primary 52*, FBW7 activator 0, GPR151 ag 1, TEAD-YAP inh 0, MITF confirm 5 and AlphaScreen intf2 5.
CCN(CCN(C)C)Cc1cccc(OCc2ccccc2)c1 was read as MITF primary 61*, FBW7 activator 0, GPR151 ag 0, TEAD-YAP inh 6, MITF confirm -10 and AlphaScreen intf2 -4.
CSc1ccc(/C=N/Nc2ccc([N+](=O)[O-])cc2)cc1 was read as MITF primary -18, FBW7 activator 0, GPR151 ag 0 and TEAD-YAP inh -58.
`CCN1CCN(CCOc2ccc(I)cc2)CC1` gave MITF primary 64*, FBW7 activator 0, GPR151 ag 0, TEAD-YAP inh 0, MITF confirm 13 and AlphaScreen intf2 16.
CCc1ccccc1OCCOCCN1CCN(C)CC1 was read as MITF primary 58*, FBW7 activator 0, GPR151 ag -2, TEAD-YAP inh 3, MITF confirm 2 and AlphaScreen intf2 0.
For CCOC(=O)C1=C(C)NC(=O)NC1c1cc(Br)cc(Br)c1O (stereo not given) the results were MITF primary 19, FBW7 activator 0, GPR151 ag 4 and TEAD-YAP inh -5.
Screening O=C(c1cccc(F)c1)N1CCN(Cc2ccncc2)CC1 returned MITF primary 78*, FBW7 activator 1, GPR151 ag -2, TEAD-YAP inh -7, MITF confirm 64*, AlphaScreen DR >5.7 and AlphaScreen intf2 -6.
For Cc1nc(NCCC2=CCCCC2)c2c3c(sc2n1)CCCC3 the results were MITF primary 0, FBW7 activator 0, GPR151 ag -1 and TEAD-YAP inh -38.
For CCC[C@@H]1NC(=O)[C@H]2CN(C(=O)NCc3ccccc3)CCN2C1=O the results were MITF primary 75*, FBW7 activator 0, GPR151 ag 3, TEAD-YAP inh 5, MITF confirm 71*, AlphaScreen DR >6.5 and AlphaScreen intf2 -4.
For O=C(CN1C(=O)c2ccccc2C1=O)NC1CCCCC1 the results were MITF primary 53*, FBW7 activator 0, GPR151 ag 1, TEAD-YAP inh -1, MITF confirm -2 and AlphaScreen intf2 4.
Screening O=C(NCCO)c1ccnc(-c2ccc(C(=O)NC3CC3)cc2)c1 returned MITF primary -7, FBW7 activator 0, GPR151 ag 3 and TEAD-YAP inh -8.
For O=C1c2ccccc2C(=O)c2c(O)c(O)cc(O)c21 the results were MITF primary 30, FBW7 activator 0, GPR151 ag 0 and TEAD-YAP inh -1.
For COc1ccc(OC)c(CN2CCN(C(=O)c3ccncc3)CC2)c1 the results were MITF primary 74*, FBW7 activator 0, GPR151 ag -1, TEAD-YAP inh 0, MITF confirm -11 and AlphaScreen intf2 1.
COc1ccccc1C(=O)OCC(=O)c1ccc([N+](=O)[O-])cc1 was read as MITF primary 6, FBW7 activator 0, GPR151 ag -1 and TEAD-YAP inh -7.
